PubChem BioAssay AID1851 (National Center for Advancing Translational Sciences (NCATS), 2009)
Screen size: about 16,000 compounds; about 5,700 (36%) were called active. Inconclusive results (about 24%) are left out. This is one part of the list. Values without a mark were called inactive. Calls follow the shape of the dose curve; as a rule, active = well fitted curve in the direction sought with a large enough effect; inconclusive = small, poorly fitted or top-dose-only effect, or effect the other way; inactive = no such curve, though single readings can be large or run the other way.
% is scaled to controls: 0 for no effect and ±100 for the full control effect.

The molecules below were run against Cytochrome P450 1A2 (Homo sapiens) (UniProt P05177) (assay: Cytochrome panel assay with activity outcomes). Settings: recombinant CYP, pro-luciferin dealkylation, luminescence, p450-cyp1a2; series mostly up to 57.1 µM; activity, negative = inhibition: at the top concentration.
Sequence of Cytochrome P450 1A2 (Homo sapiens) (P05177 whole entry, looked up): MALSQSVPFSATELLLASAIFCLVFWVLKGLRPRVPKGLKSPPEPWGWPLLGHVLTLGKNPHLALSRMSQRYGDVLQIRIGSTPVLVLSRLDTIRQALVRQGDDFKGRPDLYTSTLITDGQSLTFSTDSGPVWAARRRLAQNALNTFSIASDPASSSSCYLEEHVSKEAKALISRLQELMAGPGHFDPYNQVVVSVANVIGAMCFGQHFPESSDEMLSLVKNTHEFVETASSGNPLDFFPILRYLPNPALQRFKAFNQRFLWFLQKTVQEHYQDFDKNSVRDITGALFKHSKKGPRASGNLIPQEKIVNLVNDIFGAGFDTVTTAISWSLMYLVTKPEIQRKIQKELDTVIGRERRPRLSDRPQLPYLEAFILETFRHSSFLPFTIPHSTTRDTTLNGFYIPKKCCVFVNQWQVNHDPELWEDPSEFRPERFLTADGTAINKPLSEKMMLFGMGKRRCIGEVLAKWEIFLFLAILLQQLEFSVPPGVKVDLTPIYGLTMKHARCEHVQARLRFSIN
For `O=C1C[C@H]2C(=O)[C@@H]1[C@@H](C(=O)O)[C@H]2C(=O)O`, the activity, negative = inhibition was -11% [at 11.4 µM]. For `CCOc1ccc(Cl)cc1CNCCNCCO`, the AC50 was 15.8 µM (active). `O=C(Nc1ccccc1)C(Cc1ccccc1)NC(=O)C12CC3CC(CC(C3)C1)C2` (stereo not given) was tested, and the “activity, negative = inhibition” value was -0.717%. In the case of `NC(N)=NC(N)=Nc1ccccc1` (tested in a mixture with another compound), the AC50 is reported as 3.16 µM (active). For `COCCn1c(=O)c(-c2ccccc2)nc2cnc(Oc3cccc(Cl)c3)nc21`, the AC50 was 1 µM (active). In the case of `CO[C@@H]1COC(=O)C/C=C\[C@@H](C)COC(=O)[C@H](Cc2ccccc2)NC(=O)C/C=C\[C@H]1C`, the activity, negative = inhibition is reported as 5.59% [at 11.4 µM]. For `C=CCOc1cccc(/C=N/NC(=O)C(=O)NCc2ccco2)c1`, the “activity, negative = inhibition” value was -7.74%. For `CCN1CCCCC(=N/O)/C(=N/O)CCCC1`, the “activity, negative = inhibition” value was -9.97% [at 11.4 µM]. With `Cc1ccc(-n2c(CCC(=O)O)ccc2-c2cccs2)cc1C` the AC50 was 14.1 µM (active). For `Cc1cc(C(=O)c2cnc(/N=C/N(C)C)s2)cc(C)c1O`, the AC50 was 12.6 µM (active). In the case of `O=C1c2ccccc2-c2n[nH]c3cccc1c23`, the AC50 is reported as 0.0158 µM (active). Work on `O=C1[C@H]2[C@H]3[C@H](O)[C@H](O)C/C(=N/OCc4ccccc4)[C@H]3CC[C@@H]2C(=O)N1C[C@@H]1CCCO1` yielded an activity, negative = inhibition of -4.81% [at 11.4 µM]. Molecule `Nc1nc(N)nc(CCCc2nc(N)nc(N)n2)n1` has an activity, negative = inhibition of -16.3% [at 11.4 µM]. With `O=C(NC1CCCc2ccccc21)c1ccc(=O)[nH]c1` (stereo not given) the “activity, negative = inhibition” value was 15%. In the case of `Cc1c(Cl)cccc1NC(=O)CCC(=O)NNC(=O)c1ccco1`, the “activity, negative = inhibition” value is reported as -7.06%. With `O=C(O)Cc1cccnc1` the “activity, negative = inhibition” value was -13.8% [at 11.4 µM]. `O=C(O)c1cccc(OCCO)c1` gave an activity, negative = inhibition of -14.7% [at 11.4 µM]. For `Cc1ccc2nc(Cc3ccc(N)cc3)[nH]c2c1`, the AC50 was 3.98 µM (active). `CC(=O)N[C@H](c1ccccc1)[C@@]1(C)C[C@@H]1[C@@H](C)C(=O)Nc1ccc2ccccc2c1` was tested, and the AC50 was 15.8 µM (active). With `O=C(c1cnc(-c2ccccc2)s1)c1ccc(Cl)cc1Cl` the AC50 was 1.12 µM (active). With `Cn1c2c(c(=O)n(C)c1=O)[C@@H]1c3c(ccc4ccccc34)OC[C@@H]1CO2` the “activity, negative = inhibition” value was -2.25%. With `Nc1ncc(-c2ccccc2)n1CC1CCCO1` (stereo not given) the AC50 was 15.8 µM (active). `CC(=O)OC[C@@H]1O[C@H](C/C=N\O[C@@H](C)CN2CCCc3nc(C)c(C)cc32)C=C[C@@H]1OC(C)=O` showed an activity, negative = inhibition of -4.85% [at 11.4 µM]. `O[C@H](COc1ccccc1)CN1CCCCC1` was tested, and the activity, negative = inhibition was -3.85% [at 11.4 µM]. For `C[C@H](CO)NC(=O)[C@H]1C[C@@H]1[C@H](NP(=O)(c1ccccc1)c1ccccc1)c1ccccc1`, the “activity, negative = inhibition” value was -7.78%. `CC[C@@H]1OC(=O)[C@H](C)[C@H](O[C@@H]2C[C@](C)(OC)[C@H](O)[C@H](C)O2)[C@H](C)[C@H](O[C@@H]2O[C@@H](C)C[C@@H](N(C)C)[C@@H]2O)[C@](C)(O)C[C@H](C)C(=NOCOCCOC)[C@H](C)[C@H](O)[C@]1(C)O` was tested, and the “activity, negative = inhibition” value was -3% [at 25.6 µM]. `COC(=O)Cn1c(CN(Cc2ccccc2)Cc2ccccc2)nc2c1c(=O)[nH]c(=O)n2C` was tested, and the “activity, negative = inhibition” value was -13.7%. Work on `CC(=O)OC[C@@H]1O[C@@H](O/N=C2/C[C@@H](O)[C@@H](O)[C@@H]3[C@@H]4C(=O)N(C(C)(C)C)C(=O)[C@H]4CC[C@@H]23)[C@H](OC(C)=O)[C@H](OC(C)=O)[C@@H]1OC(C)=O` yielded an activity, negative = inhibition of -1.47% [at 11.4 µM]. With `CO/N=C\c1ccc(C(=O)N2[C@H](c3ccc(C)cc3)[C@@H](C)CC[C@H]2C(=O)OC)cc1` the activity, negative = inhibition was -13.4% [at 11.4 µM]. With `NC(N)=NC(N)=Nc1ccccc1` the AC50 was 31.6 µM (active). With `CC(Oc1ccc(O)cc1)(P(=O)(O)O)P(=O)(O)O` the “activity, negative = inhibition” value was 8.37%. For `O=C(O)c1cc(N=Nc2ccc([N+](=O)[O-])cc2)ccc1O`, the “activity, negative = inhibition” value was -15.2% [at 2.29 µM]. For `CN(C)S(=O)(=O)Oc1ccccc1C(=O)Nc1cccc(C(F)(F)F)c1`, the AC50 was 8.91 µM (active). For `Cc1ccc(OCC(=O)NNC(=O)CCC(=O)Nc2ccc(C)cc2C)cc1`, the “activity, negative = inhibition” value was -2.46%. `Cc1cnc(CNc2ncnc3ccc(-c4ccccc4CN(C)C)cc23)cn1` was tested, and the “activity, negative = inhibition” value was -18.6%. With `Cn1cccc1C(=O)N1CCC[C@@]2(CCN(Cc3nccs3)C2)C1` the “activity, negative = inhibition” value was -7.87%. In the case of `COc1cc(/C=N/O)cc(Br)c1OCc1cccc(Cl)c1`, the AC50 is reported as 0.631 µM (active). In the case of `O=C(NCCCN1CCN(c2ccccc2F)CC1)C1CCC(=O)N1C1CCCCC1` (stereo not given), the “activity, negative = inhibition” value is reported as 0.883%. For `CN(C)c1ccc(-c2cncnc2NCCN2CCOCC2)cc1`, the AC50 was 15.8 µM (active). For `CCOc1ccc(CCNC(=O)C2CC(=O)N(C3CCCC3)C2)cc1OCC` (stereo not given), the AC50 was 10 µM (active). `O=c1c(Cl)c(N2CCN(S(=O)(=O)c3ccc(F)cc3)CC2)cnn1-c1cccc(Cl)c1` was tested, and the “activity, negative = inhibition” value was -4.11%. `CN(C)CCNc1ncnc2c1sc1nc(N3CCOCC3)c3c(c12)CC(C)(C)SC3` was tested, and the “activity, negative = inhibition” value was -27.4%. For `COc1ccc(COC2OC[C@]3(C)[C@H]4C5=C(CN3C(=O)OC(C)(C)C)[C@H](C)C(CO)C(CO)C5CC[C@@H]24)cc1` (stereo not given in full), the “activity, negative = inhibition” value was -11.3%. `COC(=O)c1sccc1NC(=O)CN(C)NS(=O)(=O)c1ccc(F)cc1` was tested, and the AC50 was 11.2 µM (active). For `Cc1c(NC(=O)NC(C)N2C(=O)C3C4C=CC(C4)C3C2=O)c(=O)n(-c2ccccc2)n1C` (stereo not given), the AC50 was “inactive”.
